The supplement of paper PMC8728848
This is one part of a sample in which the strongest signals are shown more often than they occur.

Experiments:
Experiment in all cases: glycan array binding signal (z-score within array); higher = stronger binding
Details in all cases: glycan notation: IUPAC condensed, linker removed; mutation: E41A
[1] = target: Fuc(a1-2)Gal(b1-3)GalNAc(a1-3)[Fuc(a1-2)]Gal(b1-4)GlcNAc
Procedure, shortened: (§1)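 Columns mapping to the same glycan were averaged after glycan names were converted to IUPAC-condensed notation. The data come from 3228 arrays in the Consortium for Functional Glycomics database, limited to those with an available protein sequence. Binding is reported as a within-array Z-score averaged across arrays of one protein sequence and across linkers.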

[2] = target: Fuc(a1-2)Gal(b1-4)GlcNAc(b1-2)Man
Procedure, shortened: as §1

[3] = target: Fuc(a1-2)Gal(b1-4)GlcNAc(b1-3)GalNAc
Procedure, shortened: as §1

[4] = target: Fuc(a1-2)[Gal(a1-3)]Gal(b1-4)[Fuc(a1-3)]Glc
Procedure, shortened: as §1

[5] = target: Fuc(a1-2)[GalNAc(a1-3)]Gal(b1-3)GlcNAc
Procedure, shortened: as §1

[6] = target: Fuc(a1-2)[GalNAc(a1-3)]Gal(b1-4)GlcNAc(b1-2)Man(a1-3)[Fuc(a1-2)[GalNAc(a1-3)]Gal(b1-4)GlcNAc(b1-2)Man(a1-6)]Man(b1-4)GlcNAc(b1-4)[Fuc(a1-6)]GlcNAc
Procedure, shortened: as §1

[7] = target: Fuc(a1-2)[GalNAc(a1-3)]Gal(b1-4)GlcNAc(b1-3)Gal(b1-4)GlcNAc(b1-3)Gal(b1-4)GlcNAc
Procedure, shortened: as §1

[8] = target: Fuc(a1-2)[GalNAc(a1-4)]Gal(b1-4)GlcNAc
Procedure, shortened: as §1

[9] = target: Fuc(a1-3)[Gal(b1-4)]GlcNAc
Procedure, shortened: as §1

[10] = target: Fuc(a1-3)[Gal3S(b1-4)]Glc
Procedure, shortened: as §1

Gal(a1-2)Gal = target: Gal(a1-2)Gal
Procedure, shortened: as §1

Gal(a1-3)Gal(b1-3)GlcNAc = target: Gal(a1-3)Gal(b1-3)GlcNAc
Procedure, shortened: as §1

[11] = target: Gal(a1-3)Gal(b1-3)[Fuc(a1-4)]GlcNAc(b1-2)Man(a1-3)[Gal(a1-3)Gal(b1-3)[Fuc(a1-4)]GlcNAc(b1-2)Man(a1-6)]Man(b1-4)GlcNAc(b1-4)GlcNAc
Procedure, shortened: as §1

[12] = target: Gal(a1-3)Gal(b1-4)[Fuc(a1-3)]GlcNAc
Procedure, shortened: as §1

[13] = target: Gal(a1-4)Gal(b1-4)GlcNAc(b1-2)Man(a1-3)[Gal(a1-4)Gal(b1-4)GlcNAc(b1-2)Man(a1-6)]Man(b1-4)GlcNAc(b1-4)GlcNAc
Procedure, shortened: as §1

[14] = target: Gal(b1-3)GalNAc(b1-3)Gal(a1-4)Gal(b1-4)Glc
Procedure, shortened: as §1

[15] = target: Gal(b1-3)GalNAc(b1-4)Gal(b1-4)Glc
Procedure, shortened: as §1

[16] = target: Gal(b1-3)GlcNAc(b1-2)Man(a1-3)[Gal(b1-3)GlcNAc(b1-2)Man(a1-6)]Man(b1-4)GlcNAc(b1-4)GlcNAc
Procedure, shortened: as §1

[17] = target: Gal(b1-3)GlcNAc(b1-6)Gal(b1-4)GlcNAc
Procedure, shortened: as §1

[18] = target: Gal(b1-4)GlcNAc(b1-2)Man(a1-3)[Gal(b1-4)GlcNAc(b1-2)Man(a1-6)]Man(b1-4)GlcNAc(b1-4)GlcNAc
Procedure, shortened: as §1

[19] = target: Gal(b1-4)GlcNAc(b1-2)Man(a1-3)[GlcNAc(b1-4)][Gal(b1-4)GlcNAc(b1-2)Man(a1-6)]Man(b1-4)GlcNAc(b1-4)GlcNAc
Procedure, shortened: as §1

[20] = target: Gal(b1-4)GlcNAc(b1-3)Gal(b1-4)GlcNAc(b1-2)[Gal(b1-4)GlcNAc(b1-3)Gal(b1-4)GlcNAc(b1-6)]Man(a1-6)[Gal(b1-4)GlcNAc(b1-3)Gal(b1-4)GlcNAc(b1-2)Man(a1-3)]Man(b1-4)GlcNAc(b1-4)GlcNAc
Procedure, shortened: as §1

GalNAc(a1-3)Gal = target: GalNAc(a1-3)Gal
Procedure, shortened: as §1

GalNAc(a1-3)GalNAc = target: GalNAc(a1-3)GalNAc
Procedure, shortened: as §1

[21] = target: GlcNAc(a1-4)Gal(b1-4)GlcNAc
Procedure, shortened: as §1

[22] = target: GlcNAc(b1-2)[GlcNAc(b1-4)]Man(a1-3)[GlcNAc(b1-4)][GlcNAc(b1-2)Man(a1-6)]Man(b1-4)GlcNAc(b1-4)GlcNAc
Procedure, shortened: as §1

[23] = target: GlcNAc(b1-3)Gal(b1-4)GlcNAc(b1-2)[GlcNAc(b1-3)Gal(b1-4)GlcNAc(b1-6)]Man(a1-6)[GlcNAc(b1-3)Gal(b1-4)GlcNAc(b1-2)Man(a1-3)]Man(b1-4)GlcNAc(b1-4)GlcNAc
Procedure, shortened: as §1

[24] = target: GlcNAc(b1-3)Gal(b1-4)GlcNAc(b1-3)Gal(b1-4)GlcNAc(b1-3)Gal(b1-4)GlcNAc(b1-3)Gal(b1-4)GlcNAc(b1-2)Man(a1-3)[GlcNAc(b1-3)Gal(b1-4)GlcNAc(b1-3)Gal(b1-4)GlcNAc(b1-3)Gal(b1-4)GlcNAc(b1-3)Gal(b1-4)GlcNAc(b1-2)Man(a1-6)]Man(b1-4)GlcNAc(b1-4)GlcNAc
Procedure, shortened: as §1

[25] = target: GlcNAc(b1-3)Gal(b1-4)GlcNAc(b1-3)Gal(b1-4)GlcNAc(b1-3)GalNAc
Procedure, shortened: as §1

Kdn(a2-3)Gal(b1-4)Glc = target: Kdn(a2-3)Gal(b1-4)Glc
Procedure, shortened: as §1

[26] = target: Man(a1-2)Man(a1-2)Man(a1-3)Man
Procedure, shortened: as §1

[27] = target: Man(a1-2)Man(a1-2)Man(a1-6)[Man(a1-3)]Man
Procedure, shortened: as §1

Man(a1-2)Man(a1-3)Man = target: Man(a1-2)Man(a1-3)Man
Procedure, shortened: as §1

[28] = target: Man(a1-2)Man(a1-3)[Man(a1-2)Man(a1-6)]Man
Procedure, shortened: as §1

[29] = target: Man(a1-2)Man(a1-3)[Man(a1-2)Man(a1-6)]Man(a1-6)[Man(a1-2)Man(a1-2)Man(a1-3)]Man
Procedure, shortened: as §1

[30] = target: Man(a1-2)Man(a1-3)[Man(a1-6)]Man(a1-6)[Man(a1-2)Man(a1-3)]Man(b1-4)GlcNAc(b1-4)GlcNAc
Procedure, shortened: as §1

[31] = target: Man(a1-2)Man(a1-6)[Man(a1-3)]Man(a1-6)[Man(a1-2)Man(a1-2)Man(a1-3)]Man
Procedure, shortened: as §1

[32] = target: Man(a1-2)Man(a1-6)[Man(a1-3)]Man(a1-6)[Man(a1-2)Man(a1-2)Man(a1-3)]Man(b1-4)GlcNAc(b1-4)GlcNAc
Procedure, shortened: as §1

[33] = target: Man(a1-3)[Man(a1-6)]Man(a1-6)[Man(a1-2)Man(a1-3)]Man(b1-4)GlcNAc(b1-4)GlcNAc
Procedure, shortened: as §1

[34] = target: Neu5Ac(a2-3)Gal(b1-3)GlcNAc(b1-2)Man(a1-3)[GlcNAc(b1-4)][Neu5Ac(a2-3)Gal(b1-3)GlcNAc(b1-2)Man(a1-6)]Man(b1-4)GlcNAc(b1-4)GlcNAc
Procedure, shortened: as §1

[35] = target: Neu5Ac(a2-3)Gal(b1-4)GlcNAc(b1-2)Man
Procedure, shortened: as §1

[36] = target: Neu5Ac(a2-3)Gal(b1-4)GlcNAc(b1-2)Man(a1-3)[GlcNAc(b1-4)][Neu5Ac(a2-3)Gal(b1-4)GlcNAc(b1-2)Man(a1-6)]Man(b1-4)GlcNAc(b1-4)GlcNAc
Procedure, shortened: as §1

[37] = target: Neu5Ac(a2-3)Gal(b1-4)GlcNAc(b1-2)[Neu5Ac(a2-3)Gal(b1-4)GlcNAc(b1-4)]Man(a1-3)[GlcNAc(b1-4)][Neu5Ac(a2-3)Gal(b1-4)GlcNAc(b1-2)[Neu5Ac(a2-3)Gal(b1-4)GlcNAc(b1-6)]Man(a1-6)]Man(b1-4)GlcNAc(b1-4)GlcNAc
Procedure, shortened: as §1

[38] = target: Neu5Ac(a2-3)Gal(b1-4)GlcNAc(b1-3)Gal(b1-4)GlcNAc(b1-3)[Neu5Ac(a2-3)Gal(b1-4)GlcNAc(b1-3)Gal(b1-4)GlcNAc(b1-6)]GalNAc
Procedure, shortened: as §1

[39] = target: Neu5Ac(a2-3)Gal6S(b1-4)[Fuc(a1-3)]GlcNAc
Procedure, shortened: as §1

[40] = target: Neu5Ac(a2-6)Gal(b1-4)GlcNAc(b1-2)Man(a1-3)[GlcNAc(b1-4)][Neu5Ac(a2-6)Gal(b1-4)GlcNAc(b1-2)Man(a1-6)]Man(b1-4)GlcNAc(b1-4)GlcNAc
Procedure, shortened: as §1

[41] = target: Neu5Ac(a2-6)Gal(b1-4)GlcNAc(b1-2)Man(a1-3)[Neu5Ac(a2-3)Gal(b1-4)GlcNAc(b1-2)Man(a1-6)]Man(b1-4)GlcNAc(b1-4)GlcNAc
Procedure, shortened: as §1

[42] = target: Neu5Ac(a2-6)Gal(b1-4)GlcNAc(b1-3)Gal(b1-4)GlcNAc(b1-3)Gal(b1-4)GlcNAc(b1-2)Man(a1-3)[Neu5Ac(a2-6)Gal(b1-4)GlcNAc(b1-3)Gal(b1-4)GlcNAc(b1-3)Gal(b1-4)GlcNAc(b1-2)Man(a1-6)]GalNAc
Procedure, shortened: as §1

[43] = target: Neu5Ac(a2-6)Gal(b1-4)GlcNAc(b1-3)Gal(b1-4)GlcNAc(b1-6)[Gal(b1-3)]GalNAc
Procedure, shortened: as §1

[44] = target: Neu5Ac(a2-8)Neu5Ac(a2-8)Neu5Ac(a2-3)Gal(b1-4)Glc
Procedure, shortened: as §1

Neu5Gc(a2-6)GalNAc = target: Neu5Gc(a2-6)GalNAc
Procedure, shortened: as §1

B1: CVN-E41G (protein)
chain: MHHHHHHENLYFQSGNFSQACYNSAIQGSVLTSTCIRTNGGYNTSSIDLNSVIANVDGSLKWQGSNFIETCRNTQLAGSSELAAECKTRAQQFVSTKINLDDHIAAIDGTLKYE
- glycan array binding signal (z-score) [1]: -0.16
- glycan array binding signal (z-score) [2]: -0.09
- glycan array binding signal (z-score) [3]: -0.19
- glycan array binding signal (z-score) [4]: -0.145
- glycan array binding signal (z-score) [5]: -0.168
- glycan array binding signal (z-score) [6]: 1.61
- glycan array binding signal (z-score) [7]: -0.123
- glycan array binding signal (z-score) [8]: -0.221
- glycan array binding signal (z-score) [9]: -0.194
- glycan array binding signal (z-score) [10]: -0.171
- glycan array binding signal (z-score) (Gal(a1-2)Gal): -0.221
- glycan array binding signal (z-score) (Gal(a1-3)Gal(b1-3)GlcNAc): -0.192
- glycan array binding signal (z-score) [11]: 1.41
- glycan array binding signal (z-score) [12]: -0.243
- glycan array binding signal (z-score) [13]: 0.1
- glycan array binding signal (z-score) [14]: -0.198
- glycan array binding signal (z-score) [15]: -0.211
- glycan array binding signal (z-score) [16]: 0.128
- glycan array binding signal (z-score) [17]: -0.121
- glycan array binding signal (z-score) [18]: -0.227
- glycan array binding signal (z-score) [19]: -0.238
- glycan array binding signal (z-score) [20]: 0.189
- glycan array binding signal (z-score) (GalNAc(a1-3)Gal): -0.219
- glycan array binding signal (z-score) (GalNAc(a1-3)GalNAc): -0.252
- glycan array binding signal (z-score) [21]: -0.214
- glycan array binding signal (z-score) [22]: -0.211
- glycan array binding signal (z-score) [23]: -0.064
- glycan array binding signal (z-score) [24]: -0.204
- glycan array binding signal (z-score) [25]: -0.168
- glycan array binding signal (z-score) (Kdn(a2-3)Gal(b1-4)Glc): -0.177
- glycan array binding signal (z-score) [26]: 8.7
- glycan array binding signal (z-score) [27]: 8.39
- glycan array binding signal (z-score) (Man(a1-2)Man(a1-3)Man): 7.22
- glycan array binding signal (z-score) [28]: 8.35
- glycan array binding signal (z-score) [29]: 10.5
- glycan array binding signal (z-score) [30]: 5.81
- glycan array binding signal (z-score) [31]: 9.42
- glycan array binding signal (z-score) [32]: 6.36
- glycan array binding signal (z-score) [33]: 3.98
- glycan array binding signal (z-score) [34]: 0.053
- glycan array binding signal (z-score) [35]: 0.044
- glycan array binding signal (z-score) [36]: -0.212
- glycan array binding signal (z-score) [37]: -0.177
- glycan array binding signal (z-score) [38]: -0.218
- glycan array binding signal (z-score) [39]: -0.235
- glycan array binding signal (z-score) [40]: -0.208
- glycan array binding signal (z-score) [41]: -0.216
- glycan array binding signal (z-score) [42]: -0.108
- glycan array binding signal (z-score) [43]: -0.172
- glycan array binding signal (z-score) [44]: -0.226
- glycan array binding signal (z-score) (Neu5Gc(a2-6)GalNAc): -0.18
